Data reported in PubChem BioAssay (NCI).
About 83,000 compounds went through this panel and 20% of them were active in at least one assay; those are over-represented in the sample as a whole.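 Each cell line was grown in a 96-well plate and treated with one concentration of compound for 48 hours. Values below 10 were considered active.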 Unmarked numbers belong to inactive results. Calls of active or inactive are those of the source.

Assays:
Assay in all cases: NCI-60 one-dose screen, 48 h (100 = growth as untreated, 0 = no growth, -100 = all killed)
Conditions in all cases: 10 µM
[1] = tested on: T-47D breast
[2] = tested on: BT-549 breast
[3] = tested on: MDA-MB-435 melanoma
[4] = tested on: SW-620 colon
[5] = tested on: MCF7 breast
[6] = tested on: HCT-116 colon
[7] = tested on: HCC-2998 colon
[8] = tested on: KM12 colon

**Q.** For `Cn1c([N+](=O)[O-])cnc1/C=C1\Oc2ccc(Br)cc2C1=O`, which growth [1] is on record?
**A.** The growth was 65.9%.

**Q.** What about the growth [2] of the same compound?
**A.** Its growth is -41% (active).

**Q.** What about the growth [3] of the same compound?
**A.** The growth was -65.8% (active).

**Q.** And the growth [4]?
**A.** The growth was -65.3% (active).

**Q.** And the growth [5]?
**A.** Its growth is 3.52% (active).

**Q.** And the growth [6]?
**A.** Its growth is -27.1% (active).

**Q.** What about the growth [7] of the same compound?
**A.** The growth was -51.7% (active).

**Q.** What about the growth [8] of the same compound?
**A.** The growth was -45.8% (active).

**Q.** Which results are given for `CN(C1c2ccccc2Oc2ccccc21)S(=O)(=O)c1cc(Cl)ccc1Cl`?
**A.** growth [1]: 39.3%; growth [2]: 71.9%; growth [3]: 4.17% (active); growth [4]: 30.3%; growth [5]: 21.4%; growth [6]: 31.3%; growth [7]: 84.3%; growth [8]: 42.8%

**Q.** For `CCCCCCCCCCCCc1ccc(C(=O)/C=C/C(=O)O)cc1`, which growth [1] is on record?
**A.** Its growth is 11.6%.

**Q.** And the growth [2]?
**A.** Its growth is 45%.

**Q.** What about the growth [3] of the same compound?
**A.** The growth was 109%.

**Q.** What about the growth [4] of the same compound?
**A.** Its growth is -23.1% (active).

**Q.** And the growth [5]?
**A.** The growth was -5.2% (active).

**Q.** And the growth [6]?
**A.** The growth was -61.3% (active).

**Q.** And the growth [7]?
**A.** Its growth is 76.2%.

**Q.** What about the growth [8] of the same compound?
**A.** Its growth is 97.7%.

**Q.** `CCN(CC)CC(O)CNc1ccnc2cc(Cl)c(Cl)cc12` (configuration not stated) was tested. Which growth [1] did it give?
**A.** The growth was 93.1%.

**Q.** What about the growth [2] of the same compound?
**A.** Its growth is 88.9%.

**Q.** What about the growth [3] of the same compound?
**A.** Its growth is 96.8%.

**Q.** And the growth [4]?
**A.** Its growth is 97.3%.

**Q.** And the growth [5]?
**A.** Its growth is 79.5%.

**Q.** And the growth [6]?
**A.** The growth was 64.2%.

**Q.** What about the growth [7] of the same compound?
**A.** Its growth is 102%.

**Q.** And the growth [8]?
**A.** The growth was 94.2%.

**Q.** Which growth [1] does the source give for `O=C(/C=C/c1ccc(Cl)cc1)c1ccc(Br)cc1` here?
**A.** Its growth is 79.7%.

**Q.** What about the growth [2] of the same compound?
**A.** Its growth is 102%.

**Q.** And the growth [3]?
**A.** The growth was 99.1%.

**Q.** What about the growth [4] of the same compound?
**A.** Its growth is 102%.

**Q.** What about the growth [5] of the same compound?
**A.** Its growth is 26.3%.

**Q.** What about the growth [6] of the same compound?
**A.** The growth was 75.5%.

**Q.** And the growth [7]?
**A.** The growth was 95%.

**Q.** And the growth [8]?
**A.** The growth was 93.8%.

**Q.** How did the growth [1] turn out when `Cn1c(=O)c2[nH]c(C(O)c3ccc(Cl)cc3)nc2n(C)c1=O` (configuration not stated) was run?
**A.** Its growth is 101%.

**Q.** And the growth [2]?
**A.** The growth was 93.6%.

**Q.** And the growth [3]?
**A.** Its growth is 101%.

**Q.** What about the growth [4] of the same compound?
**A.** Its growth is 89.5%.

**Q.** What about the growth [5] of the same compound?
**A.** Its growth is 96.6%.

**Q.** And the growth [6]?
**A.** Its growth is 95%.

**Q.** What about the growth [7] of the same compound?
**A.** The growth was 97.8%.

**Q.** What about the growth [8] of the same compound?
**A.** The growth was 97.3%.

**Q.** Which results are given for `Cc1cc(C(C)(C)CC(C)(C)C)ccc1OCCOCC[N+](C)(C)Cc1ccccc1`?
**A.** growth [1]: 7.06% (active); growth [2]: -99% (active); growth [3]: -87% (active); growth [4]: -80.6% (active); growth [5]: -90.7% (active); growth [6]: -97.4% (active); growth [7]: -60.6% (active); growth [8]: -92.5% (active)

**Q.** How did the growth [1] turn out when `CCOC(=O)CNC(=O)Nc1ccc(Oc2ccc(NC(=O)NCC(=O)OCC)cc2)cc1` was run?
**A.** Its growth is 106%.

**Q.** What about the growth [2] of the same compound?
**A.** Its growth is 111%.

**Q.** And the growth [3]?
**A.** The growth was 95.4%.

**Q.** And the growth [4]?
**A.** The growth was 98%.

**Q.** And the growth [5]?
**A.** Its growth is 76.4%.

**Q.** And the growth [6]?
**A.** The growth was 98.1%.

**Q.** And the growth [7]?
**A.** The growth was 93.3%.

**Q.** What about the growth [8] of the same compound?
**A.** The growth was 105%.

**Q.** With `O=C(Nc1cccc(-c2nc3ccccc3[nH]2)c1)c1cccc(NC(=O)c2ccco2)c1` as the compound, how does the growth [1] read?
**A.** Its growth is 65.9%.

**Q.** What about the growth [2] of the same compound?
**A.** Its growth is 96.3%.

**Q.** And the growth [3]?
**A.** The growth was -1.71% (active).

**Q.** What about the growth [4] of the same compound?
**A.** The growth was 96.6%.

**Q.** What about the growth [5] of the same compound?
**A.** Its growth is 61.8%.

**Q.** And the growth [6]?
**A.** The growth was 58.4%.

**Q.** What about the growth [7] of the same compound?
**A.** The growth was 96.6%.

**Q.** And the growth [8]?
**A.** Its growth is 88.1%.

**Q.** With `Nc1ncc(-c2ccc(C(F)(F)F)cc2)c(NC2CCCCCC2)n1` as the compound, how does the growth [1] read?
**A.** The growth was 20.5%.

**Q.** And the growth [2]?
**A.** The growth was 48.3%.

**Q.** And the growth [3]?
**A.** The growth was 37.1%.

**Q.** And the growth [4]?
**A.** The growth was 37.4%.

**Q.** And the growth [5]?
**A.** Its growth is 25%.

**Q.** What about the growth [6] of the same compound?
**A.** The growth was 26.3%.

**Q.** What about the growth [7] of the same compound?
**A.** The growth was 35.1%.

**Q.** And the growth [8]?
**A.** The growth was 31.6%.

**Q.** How did the growth [1] turn out when `COc1ccccc1Cn1cc2c(c1-c1ccccc1)CCc1cnoc1-2` was run?
**A.** Its growth is 29.4%.

**Q.** What about the growth [2] of the same compound?
**A.** The growth was 46.9%.

**Q.** What about the growth [3] of the same compound?
**A.** The growth was -21.3% (active).

**Q.** What about the growth [4] of the same compound?
**A.** Its growth is 16.8%.

**Q.** What about the growth [5] of the same compound?
**A.** The growth was 19.3%.

**Q.** What about the growth [6] of the same compound?
**A.** Its growth is 20.9%.

**Q.** And the growth [7]?
**A.** Its growth is 81%.

**Q.** And the growth [8]?
**A.** Its growth is 29.5%.

**Q.** With `O=C(Nc1ccc(CN2CCOCC2)cc1)c1ccc(-c2cc(Cl)ccc2Cl)o1` as the compound, how does the growth [1] read?
**A.** The growth was 34.7%.

**Q.** And the growth [2]?
**A.** The growth was 102%.

**Q.** And the growth [3]?
**A.** The growth was -10.5% (active).

**Q.** And the growth [4]?
**A.** The growth was -2.26% (active).

**Q.** What about the growth [5] of the same compound?
**A.** The growth was -34.1% (active).

**Q.** And the growth [6]?
**A.** Its growth is 22.3%.

**Q.** And the growth [7]?
**A.** The growth was -83.5% (active).

**Q.** What about the growth [8] of the same compound?
**A.** The growth was 8.82% (active).

**Q.** How did the growth [1] turn out when `O=C(Cn1ccc(=O)[nH]c1=O)c1ccc([N+](=O)[O-])o1` was run?
**A.** The growth was 80.4%.

**Q.** What about the growth [2] of the same compound?
**A.** Its growth is 99.4%.

**Q.** What about the growth [3] of the same compound?
**A.** The growth was 97.1%.

**Q.** And the growth [4]?
**A.** The growth was 102%.

**Q.** What about the growth [5] of the same compound?
**A.** Its growth is 38.2%.

**Q.** And the growth [6]?
**A.** Its growth is 88.7%.

**Q.** What about the growth [7] of the same compound?
**A.** The growth was 111%.

**Q.** And the growth [8]?
**A.** Its growth is 83.9%.

**Q.** `CCN(CC)CCOC(=O)c1ccc(N=Nc2ccc(O)c(OC)c2)cc1` was tested. Which growth [1] did it give?
**A.** Its growth is 86.6%.

**Q.** And the growth [2]?
**A.** The growth was 101%.

**Q.** And the growth [3]?
**A.** Its growth is 103%.

**Q.** And the growth [4]?
**A.** Its growth is 103%.

**Q.** What about the growth [5] of the same compound?
**A.** The growth was 95.6%.

**Q.** And the growth [6]?
**A.** Its growth is 93.9%.

**Q.** And the growth [7]?
**A.** The growth was 103%.

**Q.** And the growth [8]?
**A.** The growth was 103%.
